This is a sample that favours compounds with a hit; in the whole collection about 1% have one here.
PrP UTR inh: inhibition of PrP 5' UTR reporter expression. cell-based PrP 5' UTR mRNA reporter, plate reader. 340,000 compounds, 0.35% hits. inhibition, % (no concentration beside the values); in the data active = inhibition above about 52%; note: 0 = median of the neutral control wells
FadD28 binding: inhibitors of Mycobacterium tuberculosis FadD28 bisubstrate binding; FadD28 bisubstrate probe binding, fluorescence polarization; inhibition, % at 12.5 µM; 360,000 compounds, 0.22% hits; in the data active = inhibition above about 8.5%, passing the limit was not always enough
BioA inh-1: inhibitors of Mycobacterium tuberculosis BioA enzyme | inhibition, % at 9.99 µM | 360,000 compounds, 0.096% hits | purified M. tuberculosis BioA enzyme, plate reader; in the data active = inhibition above about 40%
Mtb hypoxia rep: Mtb hypoxia fluorescent reporter inhibition; M. tuberculosis hypoxia-regulated fluorescent reporter, fluorescence; fluorescence inhibition, % (concentration not given with the values); 300,000 compounds, 0.1% hits; AID 1159583; in the data active = fluorescence inhibition mostly above about 23%, no sharp cut-off; inactive = mostly below about 17%
SSB-PriA inh: blocks PriA binding to SSB C-terminal tail | AlphaScreen SSBct-PriA binding, biotinylated peptide | inhibition, % at 33 µM | 430,000 compounds, 0.6% hits | AID 1272365; in the data active = inhibition mostly above about 37%, no sharp cut-off; inactive = mostly below about 20%;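 note: plate controls were negative control peptide for no effect and reference peptide for full effect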
TcdB GH inh: blocks C. difficile toxin B glycohydrolase activity. P18177. TcdB glycohydrolase enzymatic assay, plate reader. inhibition, % at 9.99 µM. 350,000 compounds, 0.24% hits. AID 652162; in the data active = inhibition above about 10%
BioA inh-2: blocks M. tuberculosis BioA aminotransferase. shares compounds with BioA inh-1. purified BioA enzyme, plate reader, dose response. max activity, %. 310 tested, under 10 active. AID 651679;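 note: top concentration of the dilution series was 10 µM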
HepG2 tox 2: HepG2 viability loss. HepG2 cytotoxicity, plate reader. 310 tested, under 10 active. AID 651898. shares compounds with BioA inh-1. max activity, %
NIH3T3 tox 5: NIH3T3 viability loss; shares compounds with BioA inh-1; NIH3T3 cytotoxicity, plate reader; activity change, negative = cytotoxicity, % at 26 µM; 310 tested, under 10 active
* marks the source's active call; other numbers are inactive results; i = inactive; / = not tested or not shown; [ ] = dose if it differs, or a comment. Unless noted, the rule behind the calls is not given here.

SMILES	PrP UTR inh	FadD28 binding	BioA inh-1	Mtb hypoxia rep	SSB-PriA inh	TcdB GH inh	BioA inh-2	HepG2 tox 2	NIH3T3 tox 5
COC(=O)c1sc(N)c(C(=O)OC)c1CSc1nnc(-c2ccccc2Cl)n1C	/	1	59*	2	-20	/	-5	7	-8
CCC(=O)N(C)C[C@@H]1Oc2ncc(C#CC(C)C)cc2C(=O)N([C@H](C)CO)C[C@H]1C	/	/	-3	/	/	/	/	/	/
O=C(Nc1ncc2c(n1)CC(c1ccco1)CC2=O)c1ccco1 (stereo unspecified)	-9	-2	54*	-1	-1	-12	22	25	3
COc1ccc(C2c3cc(OC)c(OC)cc3CCN2C(=O)c2ccccc2)cc1OC (stereo unspecified)	-10	1	3	-12	-4	0	/	/	/
COCCNC(=O)C[C@@H]1C=C[C@H](NC(=O)NC2CCCCC2)[C@@H](CO)O1	/	/	-2	/	/	0	/	/	/
CCN(CC)C(=O)c1cc(Cl)ccn1	4	-5	-1	-6	-4	0	/	/	/
CN(C)CCCNC(=O)C[C@H]1C[C@H](C(=O)N2CCCCC2)[C@@]2(C)c3[nH]c4cc(-c5ccco5)ccc4c3CCN2C1=O	2	-3	-2	-14	10	3	/	/	/
O=C(Nc1ccc(F)c(F)c1)C1CCN(S(=O)(=O)c2cccs2)CC1	-12	-1	58*	4	0	0	-9	14	-5
C=C(C)n1c(=O)n(Cc2ccccc2C)c2ccccc21	-7	-3	48*	10	-12	1	-10	-14	-18
COc1cc(C2CC(=O)Oc3cc4c(cc32)OCO4)cc(OC)c1OC (stereo unspecified)	-13	0	1	4	-4	1	/	/	/
CN(C(=O)CSc1nc(-c2ccc(F)cc2)cs1)C1CCS(=O)(=O)C1 (stereo unspecified)	-8	-2	0	-4	-1	/	/	/	/
COC(=O)C[C@@H]1CC[C@@H]2[C@H](COC[C@@H](O)CN2C(=O)Nc2cccc(F)c2)O1	/	/	46*	/	/	0	-7	i	-1
O=[N+]([O-])c1ccc(C[n+]2c(-c3ccccc3)cc(-c3ccccc3)cc2-c2ccccc2)cc1	1	-2	59*	/	14	1	-4	-9	0
O=C(COc1ccccc1)Nc1ccc(N2CCCCC2)cc1	-13	0	-3	5	3	0	/	/	/
N#C[C@H]1[C@@H](c2ccccc2)[C@@H](CO)N1C(=O)Nc1cccc(F)c1	/	/	77*	/	/	-1	17	i	8
COc1ccc(-c2ccc3c(c2)C2CC3CCN2)cc1 (stereo unspecified)	-23	-2	86*	/	2	3	-9	-16	-8
O=C(Nc1ccc(C(=O)O)cc1)/C(=C\c1ccco1)NC(=O)c1ccc(Br)cc1	/	-2	0	/	/	0	/	/	/
CNC(=O)C[C@H]1CC[C@@H]2[C@H](COC[C@@H](O)CN2C(=O)Nc2ccc3c(c2)OCO3)O1	/	/	50*	/	/	-1	-8	i	-4
O=C(Nc1nc(-c2ccccn2)cs1)c1ccc(C(F)(F)F)cc1	/	/	/	/	31	/	/	/	/
O=c1[nH]c(N2CCN(Cc3ccc4c(c3)OCO4)CC2)nc2c1CCC2	-12	0	76*	/	9	/	-10	-12	-7
Cc1cc(OCC(=O)NCc2ccncc2)ccc1Cl	-11	-2	-1	7	-11	1	/	/	/
CNC(=S)NNC(=O)COc1ccc(C)c(C)c1	-18	-1	/	6	3	7	/	/	/
COc1cccc(NC(=O)CCC2CCN(C(=O)c3ccc(C(C)=O)s3)CC2)c1	-14	-4	72*	5	-2	1	2	-13	0
COc1ccc([N+](=O)[O-])cc1C(=O)NC1CCN(Cc2ccccc2)CC1	/	-1	79*	3	-4	1	5	29	1

Screening results: PubChem, several laboratories
